Results taken from PubChem BioAssay (NCATS).
Calls of active or inactive are those of the source. Calls follow the shape of the dose curve; as a rule, active = well fitted activation curve with a large enough effect; inconclusive = small, poorly fitted or top-dose-only effect; inactive = flat fitted curve, though single readings scatter. Numbered stars: 1 amine (or outer) side, 2 acyl side, 3 side chain; on linkers, the order of the positions; unused ones are H or OH. Bridge positions count the residues as written; N and C are the ends. Square brackets hold non-standard residues; d marks the D form. Peptide text beside a SMILES is read from it. I, II: the chains in the order shown. Actinocin(9to1) = Cc1c2oc3c(C)ccc(C(=O)[*:1])c3nc-2c(C(=O)[*:2])c(N)c1=O; NMeV = CN[C@H](C(=O)O)C(C)C; Sar = CNCC(=O)O

Assay: Cellular Toxicity (caspase-3) HepG2 (AID 654);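 as to caspase-3 activation: cells exposed to compound for 16 hours before reading; 0% = DMSO alone and 100% = caspase signal from 100 µM tamoxifen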
Conditions: HepG2 caspase-3 activation, luminescence; series mostly up to 92.2 µM; caspase-3 activation: at the top concentration
From the text: NIH Chemical Genomics Center [NCGC]
NIH Molecular Libraries Screening Centers Network [MLSCN]
National Institutes of Environmental Health Sciences [NIEHS]
National Toxicology Program [NTP]
We have developed a 1536-well cell-based assay for quantitative high throughput screening (qHTS) against a number of cell lines to determine in vitro caspase 3/7 of small molecules. This particular assay uses the HepG2 cell line which is derived from human hepatocellular carcinoma.
NCGC Assay Protocol Summary:
The Caspase-Glo 3/7 assay (Promega) is a homogeneous method to measure caspase-3 and caspase-7 activities in cultured cells. The quantitation of caspase 3/7 activity is based on the cleavage of a peptide-aminoluciferin substrate. After caspase cleaves the substrate the free aminoluciferin is liberated and serves as the substrate of luciferase, which generates the light. The luminescent signal is proportional to amount of caspase 3/7 activity present.
Using the Caspase-Glo 3/7 assay, the amount of caspase 3/7 activity was measured in the HepG2 cell line with complete culture medium following compound treatment for 16 hours. The assay was performed in opaque white 1536-well plates. In the screen, tamoxifen and doxorubicin were used as positive controls. Library compounds were measured for their ability to cause the activation of caspase 3/7 in the cell line, as reflected by an increase in luminescence signal, in a concentration-dependent manner. Data were normalized to the controls for basal activity (DMSO only) and 100% stimulation (100 uM tamoxifen). AC50 values were determined from concentration-response data modeled with the standard Hill equation.
qHTS protocol for caspase 3/7 assay in HepG2 cells
[Step] [Parameter] [Value] [Description]
1. Reagent; 5 uL; 1500 HepG2 cells/well
2. Time; 5 hr; 37 °C incubation
4. Controls; 23 nL; Tamoxifen 0.23 uM to 100 uM & Doxorubicin 7.0 pM to 100 uM
5. Time; 16 hr; 37 °C incubation
6. Reagent; 5 uL; Caspase-Glo 3/7 reagent
7. Time; 20 min; Room Temperature
8. Detection; Luminescence; Viewlux plate reader
Keywords: caspase 3/7, apoptosis, HepG2 cell line, luminescence, NTPHTS, NTPHTS_NCGC, NIEHS, EPA, DSSTox, MLSMR, MLSCN, NIH Roadmap, qHTS, NCGC
Potency is read from the fitted curve at half-maximal effect.

Row | Compound | caspase-3 activation | Potency
1 | Oc1c(Cl)cc(Cl)cc1Sc1cc(Cl)cc(Cl)c1O | -0.945% (inactive) | –
2 | C=CCc1ccc(O)c(OC)c1 | -0.21% (inactive) | –
3 | Cc1c2oc3c(C)ccc(C(=O)N[C@@H]4C(=O)N[C@H](C(C)C)C(=O)N5CCC[C@H]5C(=O)N(C)CC(=O)N(C)[C@@H](C(C)C)C(=O)O[C@@H]4C)c3nc-2c(C(=O)N[C@@H]2C(=O)N[C@H](C(C)C)C(=O)N3CCC[C@H]3C(=O)N(C)CC(=O)N(C)[C@@H](C(C)C)C(=O)O[C@@H]2C)c(N)c1=O (I: T[dV]P[Sar][NMeV] / II: T[dV]P[Sar][NMeV]; ester I:1-I:C, II:1-II:C; linker I:N-II:N via Actinocin(9to1)) | 7.36% (inactive) | –
4 | CN(C)/N=N/c1nc[nH]c1C(N)=O | -0.737% (inactive) | –
5 | C=C(CC)C(=O)c1ccc(OCC(=O)O)c(Cl)c1Cl | -1.88% (inactive) | –
6 | Oc1c(I)cc(Cl)c2cccnc12 | 3.19% (inactive) | –
7 | CC(O)C(=O)O (stereo unspecified) | 0.77% (inactive) | –
8 | CC(=O)Oc1ccc(C(c2ccc(OC(C)=O)cc2)c2ccccn2)cc1 | -0.65% (inactive) | –
9 | COC1=CC(=O)C[C@@H](C)[C@]12Oc1c(Cl)c(OC)cc(OC)c1C2=O | 2.34% (inactive) | –
10 | O=C1OC(c2ccc(O)cc2)(c2ccc(O)cc2)c2ccccc21 | 0.143% (inactive) | –
11 | C[C@]12CC[C@@H]3c4ccc(O)cc4CC[C@H]3[C@@H]1CC[C@@H]2O | 1.73% (inactive) | –
12 | Nc1ccc(C(=O)O)cc1 | -0.742% (inactive) | –
13 | Oc1ccc(Cl)cc1Sc1cc(Cl)ccc1O | 2.64% (inactive) | –
14 | CC(=O)O[C@]1(C(C)=O)CC[C@H]2[C@@H]3C[C@H](C)C4=CC(=O)CC[C@]4(C)[C@H]3CC[C@@]21C | 0.807% (inactive) | –
15 | CC/C(=C(/CC)c1ccc(O)cc1)c1ccc(O)cc1 | -1.02% (inactive) | –
16 | CC(C)(C)CC(C)(C)c1ccc(OCCOCC[N+](C)(C)Cc2ccccc2)cc1 | – | 50.1 µM (active)
17 | O=c1ccc2ccccc2o1 | 0.0271% (inactive) | –
18 | CCCCCCc1ccc(O)cc1O | -1.18% (inactive) | –
19 | Oc1ccc(O)cc1 | 2.21% (inactive) | –
20 | NC(=NCCCCCCN=C(N)/N=C(\N)Nc1ccc(Cl)cc1)/N=C(\N)Nc1ccc(Cl)cc1 | 0.211% (inactive) | –
21 | O=C(O)CCCCC(=O)O | 0.843% (inactive) | –
